# This is one part of a sample in which hits are shown more often than they occur.
# Sfp PPTase inh = inhibitors of Bacillus subtilis Sfp phosphopantetheinyl transferase; Q9F4F7; Biochemical Sfp PPTase activity, qHTS; Potency, µM, for inactives: largest response in the series, negative = inhibition, hits mostly inhibitors; hit rate 3.5% among 310,000;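 further: the enzyme is Sfp with the accession as filed and its product quenches rhodamine fluorescence; 0% = enzyme reaction without inhibitor and -100% = no enzyme wells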
#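 Reaction rates are the 30-min fluorescence difference (ex 525, em 598 nm) in wells containing 15 nM Sfp, 5 uM rhodamine-CoA and 12.5 uM BHQ-2-YbbR at pH 7.6 with 10 mM MgCl2.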
# VDR inhibitor = inhibitors of human vitamin D receptor; P11473; VDR-SRC2-3 peptide fluorescence polarization, 2 h; Potency, µM, for inactives: max response, negative = inhibition, most hits filed as inhibitors; hit rate 0.93% among 400,000; AID 504847; further: on the % scale 0 is the no-effect control and ±100 the full control effect
#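 Compounds are added to VDR with labelled SRC2-3 coactivator peptide and held 2 h at room temperature. Inhibition of the VDR–peptide interaction is then read as a change in fluorescence polarization.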
# GRP78 ERSR act = ER stress response induction in glioma; U87-MG GRP78 promoter luciferase reporter, 16 h; Potency, µM, for inactives: at the top dose activation, usual class: activators; hit rate 0.02% among 420,000; further: series mostly up to about 76 µM; % of control where 0% means no effect; nearly all actives have a fitted effect of over 35% in size
#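 Stably transfected U87-MG glioma cells carrying a GRP78-based luciferase sensor; 16 h compound incubation. Luminescence end-point read 10 min after Bright-Glo addition at room temperature.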
# G9a inh = inhibitors of human histone lysine methyltransferase G9a; hit rate 8.8% among 350,000; Potency, µM (series often up to 102 µM), inactives show top-dose activity, negative = inhibition, most hits filed as inhibitors; AID 504332; G9a H3K9 monomethylation, AlphaScreen, 2 h; further: on the % scale 0 is the no-effect control and ±100 the full control effect; nearly all actives have a fitted effect of over 75% in size
#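 Signal arises when biotinylated H3K9 peptide, once monomethylated, bridges streptavidin donor and antibody-captured acceptor beads. Enzyme at 20 nM was preincubated 15 min with test compounds; peptide 500 nM and SAM 20 uM then reacted for 2 h.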
# ALOX12 inh = ALOX12 (human) lipoxygenase inhibition; purified 12hLO, xylenol orange hydroperoxide absorbance; P18054; AID 1671190; hit rate 1.1% among 580,000; Potency, µM (top dose mostly 108 µM), without a hit: at the top dose activity change, negative = inhibition, usual class: inhibitors; further: on the % scale 0 is the no-effect control and ±100 the full control effect
# Target sequence (P18054 whole entry, looked up): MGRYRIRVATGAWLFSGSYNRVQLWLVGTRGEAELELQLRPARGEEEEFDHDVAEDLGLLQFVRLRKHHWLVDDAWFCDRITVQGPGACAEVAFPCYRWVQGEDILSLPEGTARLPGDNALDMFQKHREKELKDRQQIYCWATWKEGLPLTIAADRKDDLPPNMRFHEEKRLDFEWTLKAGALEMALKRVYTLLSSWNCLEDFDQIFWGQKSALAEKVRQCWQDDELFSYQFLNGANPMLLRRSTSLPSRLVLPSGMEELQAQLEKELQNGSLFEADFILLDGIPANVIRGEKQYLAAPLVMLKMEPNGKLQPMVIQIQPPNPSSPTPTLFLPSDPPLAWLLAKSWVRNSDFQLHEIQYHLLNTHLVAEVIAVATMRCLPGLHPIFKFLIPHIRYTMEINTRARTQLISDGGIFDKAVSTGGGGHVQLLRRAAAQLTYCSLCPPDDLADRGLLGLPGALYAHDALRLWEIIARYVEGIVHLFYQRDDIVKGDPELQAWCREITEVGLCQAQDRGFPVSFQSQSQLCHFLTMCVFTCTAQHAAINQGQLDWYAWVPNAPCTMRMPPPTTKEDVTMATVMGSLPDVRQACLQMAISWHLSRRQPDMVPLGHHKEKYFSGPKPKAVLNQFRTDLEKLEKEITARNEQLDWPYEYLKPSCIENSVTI
#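 Purified human 12hLO at 150 nM in 25 mM Hepes, 0.01% Triton X-100, pH 7.0, preincubated 15 min at room temperature with compound. Reaction started with 40 uM arachidonic acid, 30 min at room temperature. Hydroperoxide measured by Fe-xylenol orange, 573/405 nm absorbance ratio.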
# An asterisk follows results filed as active; ? = inconclusive; · = no result shown; ! = repeats disagree; [ ] = remark or other dose. The call rests on the fitted dose curve; in most records, active means well fitted curve in the direction sought with a large enough effect; inconclusive means small, poorly fitted or top-dose-only effect, or another doubt; inactive means no such curve, though single readings can be large; an effect the other way counts as inactive or inconclusive. Potency means the concentration at half of the fitted maximal effect.
SMILES,Sfp PPTase inh,VDR inhibitor,GRP78 ERSR act,G9a inh,ALOX12 inh
Cc1nc(C)c(-c2ccc(SCC(=O)Nc3cccc(F)c3)nn2)s1,-2%,7%,0%,22µM*,-2%
O=C(COC(=O)c1cc(-c2cccs2)nc2ccccc12)NCc1ccco1,22µM*,-12%,-2%,?,-11%
COc1ccccc1C(=O)N1CCCn2nc(C)c(-c3ccccc3N3CCCC3)c21,·,·,·,·,231%[176 µM]
CCCS(=O)(=O)N1CCC(N2C(=O)C3(CCCCC3)C2c2ccncc2)CC1 (centres undefined),·,·,·,·,-1%
COCCn1cnc2ccc(-c3ccc4c(ccn4C)c3)nc2c1=O,·,·,·,·,-27%[176 µM]
CCCS(=O)(=O)N(C)C1CCc2nn(CC3CC3)c(=O)n2CC1 (centres undefined),·,·,·,·,59%
COC(=O)c1ccc(NC(=O)CSc2n[nH]c(-c3ccncc3)n2)cc1,2%,-1%,-3%,35µM*,0%
COc1ccc2c(C)c(CCC(=O)Nc3cc(C)cc(C)c3)c(=O)oc2c1,·,·,·,·,-33%
[O-]/[N+](=C\c1ccc(F)cc1)c1ccccc1,-18%,?,-1%,7.9µM*,?
Cc1cccc(NC(=O)CNC(=O)c2cc(=O)c3ccccc3o2)c1C,·,·,·,·,-15%
CCOc1ccccc1NC1c2ccccc2C(=O)N1Cc1ccco1 (centres undefined),-7%,1%,-2%,45µM*,-9%
COC(=O)[C@H]1C[C@@H]1[C@H](NC(=O)[C@H]1C[C@@H]1[C@H](NC(=O)OCc1ccccc1)c1ccccc1)c1ccccc1,12%,-1%,-1%,45µM*,-2%
O=C(COc1ccc(OCc2ccccc2)cc1)OCC(=O)c1cc2ccccc2o1,·,·,·,·,-20%
COc1ccc(-c2nc(CNC(=O)Nc3ccccc3OC)c(C)o2)cc1,·,·,·,·,-44%
CC(C)n1cc2c(C(F)(F)F)cc(=O)n(CCC(=O)O)c2n1,·,·,·,·,-28%
CCOC(=O)c1ccc2[nH]c3c(c2c1)CCCC3,1%,7%,13%,35µM*,10%
COc1ccc(/C=C/C(=O)NC(=S)Nc2ccc(S(=O)(=O)Nc3cc(OC)ncn3)cc2)cc1,-9%,7%,-1%,40µM*,?
CN1CCCN(C(=O)CC2CCCC2)c2ccccc21,·,·,·,·,9%
COc1ccc2nc(SCC(=O)NCc3ccccc3)[nH]c2c1,9%,-10%,-1%,-7%,17%
Fc1ccc(N/N=C/c2ccc(Cl)c(Cl)c2)c(F)c1,·,·,·,·,35µM*
CCCC(=O)Oc1c(Sc2ccc(C)cc2)c(C)nn1-c1ccccc1,·,18µM*,1%,2µM*,?
CCOC(=O)N1CCN(C(=O)Cn2nc(-c3ccccc3F)ccc2=O)CC1,·,·,·,·,16%
CC(C)CCNC(=O)c1cnn2c(C(F)(F)F)cc(-c3ccco3)nc12,50µM*,-15%,0%,?,?
COc1cccc(C(=O)CN2CCN(S(=O)(=O)c3cccc([N+](=O)[O-])c3)CC2)c1,-30%,-18%,1%,20µM*,-2%
Cc1cc(N(C)C)ccc1N=Nc1ccc(N)cc1,·,-15%,-1%,·,50%
SMILES,Sfp PPTase inh,VDR inhibitor,GRP78 ERSR act,G9a inh,ALOX12 inh
Cc1cc2cc(CNC(=S)NCc3ccccc3)ccc2n1C,11%,-8%,-2%,?,40µM*
CCOC(=O)c1sc2nc(C(C)N3CCC(C)CC3)[nH]c(=O)c2c1C (centres undefined),·,·,·,·,-5%
C/C(=N/O)c1ccccc1O,·,·,·,·,-16%
CSc1nc2sc3c(c2c(=O)n1-c1ccccc1)CC(C(C)C)OC3 (centres undefined),·,·,·,·,8%
O=C(Nc1cccc(CO)c1)c1cccc2cccnc12,·,·,·,·,77%
O=C1/C(=C/c2cccnc2)Oc2cc(OS(=O)(=O)c3ccc(Cl)cc3)ccc21,-4%,-8%,-3%,-17%,3%
CCOC(=O)c1c(C)oc2c1C(=O)c1ccccc1C2=O,?,-20%,6%,13µM*,-29%
S=c1[nH]nc(-c2ccc(Cl)cc2Cl)n1Cc1ccccc1,?,28µM*,1%,?,?
O=S(=O)(N[C@H]1CO[C@H]2[C@@H]1OC[C@@H]2n1cc(-c2ccccn2)nn1)c1cccs1,·,·,·,·,63µM*
CN(C)CCN(C)C(=O)c1ccc(-c2ncc3cnc(-c4cccc(F)c4)cn23)cc1,·,·,·,·,-27%[176 µM]
COc1ccc(C(=O)NCCS(=O)(=O)NCc2ccc3c(c2)OCO3)cc1,·,0%,-1%,8%[0.501 µM],8%
COc1ccc(N2CCN(C(=O)CCS(=O)(=O)c3ccc(C)cc3)CC2)cc1,4%,-14%,-5%,50µM*,-8%
Cc1cc(C)c2sc(C)[n+](CCCS(=O)(=O)[O-])c2c1,2.5µM*,?,-3%,-44%,?
N#CCN1C(=O)C2CCCN2c2ccc(S(=O)(=O)N3CCOCC3)cc21 (centres undefined),?,-4%,-2%,20µM*,-14%
O=C1CC2(C(=O)Nc3ccccc32)c2sc(C(=O)O)c(-c3ccc(Cl)cc3)c2N1 (centres undefined),·,·,·,·,-28%
Clc1ccc(-c2csc3ncnc(Sc4nnc(C5CC5)o4)c23)cc1,·,·,·,·,1%
Cc1ccc(NC(=S)NNC(C)(C)C)cc1,8%,-3%,?,45µM*,69%
C/C(CCN1CCCCc2nc(C)c(C)cc21)=N\OC[C@@H](O)[C@@H]1O[C@@H]2OC(C)(C)O[C@@H]2[C@H]1O,16%,·,-5%,·,·
CSc1ccc(-c2sc(Nc3ccccc3)n[n+]2-c2ccccc2)cc1,?,-12%,-2%,35µM*,·
COc1cc(NC(=O)c2ccccc2-c2ccccc2)cc(OC)c1OC,4%,·,·,·,·
COc1ccc(-c2cc([C@H]3[C@@H]4C=CCC[C@@]4(C)C(=O)N3Cc3ccccc3)ccc2F)cc1OC,?,-18%,-2%,-40%[59 µM],11µM*
Fc1ccc(-c2nnc(SCc3ncc(-c4ccccc4)o3)o2)cc1,·,·,·,·,-8%
CCOC(=O)C1CCCCN1Cc1cccc(OCc2ccccc2)c1 (centres undefined),?,-11%,0%,·,23%
CCN(CC)C(=O)CSc1nc2c(sc(=S)n2-c2ccccc2)c(=O)n1Cc1ccco1,40µM*,40µM*,-4%,40µM*,?
Cc1ccc(Cl)cc1N1CCN(CC(O)COCc2ccco2)CC1 (centres undefined),?,-2%,-5%,11µM*,10µM*
CCc1nc2ccccc2n1CCCCOc1ccccc1C,·,7%,-4%,12%[59 µM],40µM*
O=C(O)c1cc(Cl)ccc1-c1ccc(/C=C/c2cc(C(F)(F)F)[nH]c(=O)n2)o1,-21%,-15%,-1%,?,?
CN1CCC(C(=O)N2Cc3ccccc3CC3(CCCN(Cc4ccncc4)C3)C2)CC1 (centres undefined),·,·,·,·,-1%[6.33 µM]
CC[C@H](NC(=O)[C@H](CCCN=C(N)N)NC(=O)[C@H](Cc1c[nH]c2ccccc12)NC(=O)[C@@H](N)CS)C(=O)N[C@@H](CCCN=C(N)N)C(=O)N[C@@H](Cc1ccc(O)cc1)C(N)=O,-8%,40µM*,-9%,·,·
